Reference: PubChem BioAssay (NCATS)
Values joined by “and” are separate entries in the source; they are usually repeats but may differ in a detail not shown here. Identical values can stand only once. Unmarked numbers belong to inactive results. Records with an inconclusive call do not appear. Active and inactive are the calls of the source. Unless noted, the call rests on the fitted dose curve; in most records, active means well fitted inhibition curve with a large enough effect; inconclusive means small, poorly fitted or top-dose-only effect; inactive means flat fitted curve, though single readings scatter.

How the values were obtained:
[1] = Drug repurposing screens with cells derived from glioblastoma tumor samples (AID 1345199); details: GBM patient neurospheres viability, ATP luminescence, 48 h; further: nearly all actives have a fitted effect of over 40% in size; further: potency means the concentration at half of the fitted maximal effect; on activity, negative = cell killing: on the % scale 0 is the no-effect control and ±100 the full control effect
Procedure, shortened: (§1)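 Four patient lines of CD133+ GBM neurospheres were screened at several concentrations; hits were retested in those lines plus three slower-growing GBM lines, using 48-hour treatment and ATP-based viability.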

astro = control astrocytes; assay: as above; details: viability, ATP luminescence, 48 h; series mostly up to 45.9 µM
Procedure, shortened: as §1

[2] = target: Nuclear receptor subfamily 1 group I member 2 (Rattus norvegicus) (UniProt Q9R1A7); assay: qHTS assay for small molecule activators of the rat pregnane X receptor (rPXR) signaling pathway (AID 651751; call rule not given here; further: 0% is about no effect); details: rPXR reporter cells, luciferase (One-Glo), 24 h
[3] = at 45.9 µM (top of the series), tumour line B
[4] = at 45.9 µM (top of the series), tumour line D
[5] = at 46 µM (top of the series), tumour line A
[6] = at 46.1 µM (top of the series), tumour line C

Sequence of Nuclear receptor subfamily 1 group I member 2 (Rattus norvegicus) (Q9R1A7 whole entry, looked up): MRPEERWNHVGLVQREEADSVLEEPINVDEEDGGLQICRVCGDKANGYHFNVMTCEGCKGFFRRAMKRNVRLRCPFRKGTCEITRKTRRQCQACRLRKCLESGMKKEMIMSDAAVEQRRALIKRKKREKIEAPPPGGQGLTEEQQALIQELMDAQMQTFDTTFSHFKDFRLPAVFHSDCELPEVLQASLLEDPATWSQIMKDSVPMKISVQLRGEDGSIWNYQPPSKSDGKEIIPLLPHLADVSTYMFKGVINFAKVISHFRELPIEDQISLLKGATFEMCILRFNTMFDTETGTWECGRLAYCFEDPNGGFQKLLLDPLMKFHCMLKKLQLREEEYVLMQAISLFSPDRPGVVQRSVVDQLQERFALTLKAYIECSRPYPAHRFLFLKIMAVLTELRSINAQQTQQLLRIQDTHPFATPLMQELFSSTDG

Row | Structure (SMILES) | activity, negative = cell killing [1, 3] [%] | activity, negative = cell killing [1, 4] [%] | activity, negative = cell killing [1, 5] [%] | activity, negative = cell killing [1, 6] [%] | Potency (astro) | max response [2] | Potency ([1]; tumour line A) | activity, negative = cell killing ([1]; at 20 µM (top of the series), tumour line C) [%] | Potency ([1]; tumour line D)
1 | C=C(C)C1CC=C(C)CC1 (stereo not given) | -13.3 | -4.33 | -25 | -2.45 | inactive | 7.4% and -2.46% |  |  | 
2 | Cc1ccc(S(=O)(=O)NCl)cc1 | -6.22 | 7.3 | -22.9 | -11.3 | inactive | -0.198% |  |  | 
3 | Nc1ncnc2c1ncn2[C@H]1CC[C@@H](CO)O1 | -7.29 | -3.43 | -28.3 | -20.8 | inactive | -2.84% and -0.199% |  |  | 
4 | OCc1ccccc1 | -6.55 | 18 | -25.4 | 15.3 | inactive | 22.6% |  |  | 
5 | CC[C@H]1OC(=O)[C@H](C)[C@@H](O[C@H]2C[C@@](C)(OC)[C@@H](O)[C@H](C)O2)[C@H](C)[C@@H](O[C@@H]2O[C@H](C)C[C@H](N(C)C)[C@H]2O)[C@](C)(O)C[C@@H](C)CN(C)[C@H](C)[C@@H](O)[C@]1(C)O | -13.7 | -25.4 |  | -5.95 | inactive | -1.6% | 5.01 µM (active) |  | 
6 | CN(CCO)CC(O)Cn1cnc2c1c(=O)n(C)c(=O)n2C (stereo not given) (tested in a mixture with another compound) | -0.373 | -10.7 | -23.5 | -30 | inactive | -1.56% |  |  | 
7 | CC1=C[C@H](O)CC(C)(C)[C@H]1/C=C/C(C)=C/C=C/C(C)=C/C=C/C=C(C)/C=C/C=C(C)/C=C/C1=C(C)C[C@@H](O)CC1(C)C | -18.9 | -21.1 |  | -27.4 | inactive |  |  |  | 
8 | Cc1ncc[nH]1 | -1 | -14.2 | -4.28 | -3.58 | inactive | 1.58% |  |  | 
9 | CCCCC(CC)COS(=O)(=O)O (stereo not given) | -6.03 | -2.06 | -18.8 | -4.44 | inactive | 0.915% |  |  | 
10 | NCCN | -1.66 | -17.5 | -28.2 | 1.75 | inactive | 4.88% |  |  | 
11 | O=P(O)(O)O | 9.14 | -2.27 | -6.51 | 0.794 | inactive | -0.433% |  |  | 
12 | NC(N)=O | -9.26 | -11.1 | -23.3 | 7.05 | inactive | 3.1% |  |  | 
13 | CC(C)(C)NC[C@H](O)COc1ccccc1C1CCCC1 |  |  |  |  | inactive |  | 4.47 µM (active) | 19 | 12.6 µM (active)
14 | O=C1CCC(c2ccccc2)(C2CCN(Cc3ccccc3)CC2)C(=O)N1 (stereo not given) | -26.8 | -22.6 |  | -22.6 | inactive |  | 11.2 µM (active) |  | 
15 | OB(O)O | -12.9 | -13.8 | -26.5 | 5.29 | inactive | 1.69% and 5.36% |  |  | 
16 | CO | -8.56 | -4.99 | -10.2 | -11.6 | inactive | 4.07% |  |  | 
17 | CC(C)(Oc1ccc(C2CCCc3ccccc32)cc1)C(=O)O (stereo not given) | -18.2 | -16.7 | -21.9 |  | inactive |  |  |  | 
